PubChem BioAssay AID720504 (National Center for Advancing Translational Sciences (NCATS), 2013)
Out of some 360,000 compounds screened, about 10,000 (2.8%) were called active. Inconclusive results (about 4%) are left out. The sample holds actives, similar compounds and a random draw of the others, so the mix is not that of the screen. Where a structure was tested more than once in an assay, its records may differ in their call. Values without a mark were called inactive. Calls come from the whole dose curve; as a rule, active = well fitted inhibition curve with a large enough effect; inconclusive = small, poorly fitted or top-dose-only effect; inactive = flat fitted curve, though single readings scatter.

Molecular target: Serine/threonine-protein kinase PLK1 (Homo sapiens) (UniProt P53350)
Sequence (P53350 whole entry, looked up, the tested form may be a part): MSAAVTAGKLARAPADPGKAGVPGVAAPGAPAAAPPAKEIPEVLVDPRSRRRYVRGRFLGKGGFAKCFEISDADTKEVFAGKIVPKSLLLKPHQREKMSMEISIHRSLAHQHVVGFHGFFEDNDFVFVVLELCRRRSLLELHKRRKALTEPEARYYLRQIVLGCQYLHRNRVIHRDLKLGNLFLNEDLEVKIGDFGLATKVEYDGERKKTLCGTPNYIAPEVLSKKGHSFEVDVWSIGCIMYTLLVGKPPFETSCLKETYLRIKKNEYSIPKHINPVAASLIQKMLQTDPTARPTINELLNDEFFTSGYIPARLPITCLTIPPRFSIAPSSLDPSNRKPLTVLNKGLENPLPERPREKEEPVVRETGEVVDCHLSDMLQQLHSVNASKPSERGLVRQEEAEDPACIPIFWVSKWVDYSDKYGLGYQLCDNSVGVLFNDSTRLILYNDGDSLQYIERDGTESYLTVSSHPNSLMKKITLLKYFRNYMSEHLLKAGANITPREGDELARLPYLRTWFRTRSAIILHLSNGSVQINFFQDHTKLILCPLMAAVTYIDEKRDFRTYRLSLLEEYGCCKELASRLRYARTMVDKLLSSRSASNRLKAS
Assay: qHTS for Inhibitors of PLK1-PDB (polo-like kinase 1 - polo-box domain): Primary Screen; note: nearly all actives have a fitted effect of over 65% in size; for max response, negative = inhibition: series mostly up to about 57 µM
Settings: Plk1 PBD binding of FITC phosphopeptide, fluorescence polarization
Description: The polo-like kinase 1 (Plk1) is a member of a conserved subfamily of serine / threonine protein kinases that plays a pivotal roles in cell proliferation. It has a C-terminal non-catalytic region called the polo-box domain (PBD) that plays a crucial role in the subcellular localization of the Plk1. […] Furthermore, depletion of the overexpressed Plk1 by RNAi efficiently induces apoptotic cell death in cancer and reduces tumor growth in mouse xenograft models. Thus, targeting Plk1 is an appealing strategy for anti-cancer therapy. Therefore, this project aimed to screen the Molecular Libraries Small Molecule Repository (MLSMR) using a novel approach to find inhibitors that target the Plk1 PBD instead of the conventional N-terminal catalytic domain. This project employed a fluorescence polarization (FP) assay using a FITC-conjugated phospho-9-mer (p-9-mer) peptide and purified human Plk1 PBD protein. The identified small molecule inhibitors of Plk1 PBD can then further be developed into useful tools for biomedical and clinical research that complements or replaces current relevant disease therapy. NIH Chemical Genomics Center [NCGC] NIH Molecular Libraries Probe Centers Network [MLPCN] MLPCN Grant: MH100728 Assay Submitter (PI): Kyung Lee, NCI
Four microliter of 25 nM FITC-p-9-mer + 60 nM Plk1 PBD in buffer solution (final concentrations 25 nM and 60 nM respectively) or 4 uL of 25 nM FITC-p-9-mer (final concentration 25 nM) in buffer will be dispensed into a 1,536 Greiner medium-binding black solid plate. Small molecules at final concentrations of 18 nM to 57 uM and positive control phospho-9-mer (sequence: Ac-PPLHSpTAI-NH2) at final concentrations 26 nM to 57 uM and phospho-13-mer (sequence: Ac-[…]pTAI-NH2) at final concentrations of 1 nM to 2.3 uM will be pin-transferred (23 nL) to the plate via a Kalypsys pin-tool robotics equipped with a 1,536-pin array. The reaction plate will be centrifuged for 1 min at 1000 rpm and incubated at room temperature for 10 min. The FITC fluorescence signals will be read using the PerkinElmer ViewLux plate reader at 480 / 20 nm excitation and 540 / 20 nm S and P polarization emission wavelengths. Reagent bottles will be kept submerged into 4 °C recirculating chiller bath and all liquid lines will be covered with aluminum foil to minimize degradation. Library plates will be screened starting from the lowest to the highest concentrations to minimize compound carryover. Vehicle only plates, with DMSO being pin-transferred instead of compound solutions, will be included regularly throughout the screen to record any systematic shifts in assay signal.
% is set by controls: 0 for no effect and ±100 for the full control effect; potency is the fitted concentration of half-maximal effect.

Compound | max response, negative = inhibition | Potency
C=CCNC(=S)N1CCc2[nH]c3ccccc3c2C1 | -8.32% | 
CCn1c(=S)sc2c(=O)n(CC(=O)Nc3cccc(Br)c3)c(C)nc21 | 5.75% | 
COc1ccc(S(=O)(=O)N2CCCCCC2)cc1C(=O)N(C)Cc1cccc(OC)c1OC | -7.8% | 
CC(CNC(=O)Cn1cnc2c(OCc3ccccc3)ncnc21)c1ccccc1 (configuration not stated) | -8.63% | 
O=C(O)c1ccccc1Cc1ccc(F)c2ccccc12 | -10.5% | 
CCc1c(N=O)c(-c2ccccc2)n(O)[n+]1[O-] | -2.08% | 
O=C(OCc1ccccc1)N1CCC2CC1c1ccc(-c3ccc4c(c3)OCO4)cc12 (configuration not stated) | 2.15% | 
Cc1c(C(=O)NCC2CC2)sc(=O)n1Cc1cccc(F)c1 | 3.08% | 
CC1(C(=O)NS(=O)(=O)C2CC2)CCCN(C(=O)CSc2ccccc2)C1 (configuration not stated) | -7.19% | 
O=C(Nn1cnnc1)c1ccc([N+](=O)[O-])cc1 | -3.8% | 
COc1ccc(-n2ncc3c(SCC(=O)NNC(C)=O)ncnc32)cc1 | 4.95% | 
COCc1[nH]nc2c1C(C1C=CCCC1)C(C#N)=C(N)O2 (configuration not stated) | -8.66% | 
Oc1ccccc1N1CCN(c2ncnc3sc(-c4ccccc4)cc23)CC1 |  | 15 µM (active)
COC(=O)[C@@]12C[C@@H](CC(=O)NCCCCc3ccccc3)C(=O)N(Cc3ccccc3)C1=CCC(C)(C)C2 | -7.29% | 
CCOc1cc(/C=N/NC(=O)c2c(C)nc3ccc(Cl)cn23)ccc1O | -0.787% | 
CC1(C(=O)NS(=O)(=O)c2cccc(OC(F)F)c2)CCN1C(=O)C1CC1 (configuration not stated) | 3.22% | 
NCCCCC(C(=O)O)N(C(=O)OCc1ccccc1)C(=O)OCc1ccccc1 (configuration not stated) | -19.2% | 
O=C(Nc1cccc(Cc2ccccc2)c1)Nc1ccc2nc([C@@H]3O[C@H](CO)[C@@H](O)[C@H](O)[C@H]3O)[nH]c2c1 | -5.78% | 
COC(=O)C1=C(C)N(C)C(=S)NC1c1ccccc1 (configuration not stated) | -7.92% | 

Compound | max response, negative = inhibition | Potency
C/C(=N/Nc1nc(-c2ccccc2)c(CC(=O)O)s1)c1ccccc1 |  | 13.4 µM (active)
COc1ccc(CCNC(=O)Cn2c(=O)n(CC3CCCO3)c(=O)c3ccccc32)cc1OC (configuration not stated) | -13.3% | 
N#CC1=C(N)Oc2[nH]c(=S)[nH]c(=O)c2C12C(=O)Nc1ccccc12 (configuration not stated) |  | 2.67 µM (active)
O=C(CN1CCN(c2ccccn2)CC1)Nc1ccc(Br)cc1 | -15.1% | 
O=c1cc(-c2ccccc2)nc(N2CCCCC2)[nH]1 |  | 23.8 µM (active)
CCCCn1c(SCC(=O)N2CCOCC2)nc2c1c(=O)n(C)c(=O)n2C | -13.8% | 
COc1ccc(NC(=O)Cn2ncn3c(cc4ccccc43)c2=O)c(OC)c1OC | -11.6% | 
CCCNC(=O)C1(C)CCN(Cc2csc(-c3ccc(Cl)cc3)n2)C1 (configuration not stated) | -6.86% | 
CCOC(=O)C1CCCN(C(=O)c2cc(-c3cccs3)oc2C)CC1 (configuration not stated) | -3.67% | 
CC(C)(C)c1nnc(NC(=O)C2c3ccccc3Oc3ccccc32)s1 |  | 2.67 µM (active)
O=C(NCCS(=O)(=O)N1CCN(c2ccccc2F)CC1)c1ccc(Br)o1 |  | 15 µM (active)
CC1(C)OC(=O)C2=C(C[C@@H](C3CCCCC3)O[C@@H]2c2ccc(Cl)cc2)O1 | -3.8% | 
O=C(Cn1cnc2c(OCc3ccccc3)ncnc21)NCCCn1ccnc1 | -12.9% | 
Cc1nn(C)cc1N1C(=O)c2cccc3c(N)ccc(c23)C1=O |  | 2.38 µM (active)
CC(=O)N1Cc2cc(C(=O)NCc3cccc(F)c3)nc(-c3cccc(C4=CCCCC4)c3)c2[C@H]1CCO | -9.42% | 
O=C(CSc1cccc[n+]1[O-])c1ccc(-c2ccccc2)cc1 |  | 23.8 µM (active)
COc1cccc(-n2c(=S)sc3c(=O)n(-c4ccccc4OC)c(SCC4OCCO4)nc32)c1 | 4.69% | 
NC(=O)CSc1nnc(-c2cccc(S(=O)(=O)N3CCOCC3)c2)o1 | -12.4% | 
CCOC(=O)N1CCN(C(=O)C2CC(c3ccc(F)cc3)=NO2)CC1 (configuration not stated) | -12.9% | 

Compound | max response, negative = inhibition | Potency
O=C(CN1C(=O)C2C3C=CC(C3)C2C1=O)Nc1nc(-c2ccccn2)cs1 (configuration not stated) | -7.14% | 
COc1cc2ccc(C(C)=O)c(O)c2cc1OC | -1.98% | 
N#Cc1cc([N+](=O)[O-])ccc1Oc1cccc(/C=N/NC(=O)c2ccc(Cl)cc2)c1 | 0.641% | 
CCCS(=O)(=O)C(=C1Nc2ccccc2N1)S(=O)(=O)CCC | -1.93% | 
C[C@H]1CCC(=O)N([C@H](CSc2ccccc2)Cc2ccccc2)CC1 | -3.56% | 
Cc1ccc(NC(=S)NCCc2ccc(Cl)cc2)c(C)c1 | -3.36% | 
C[C@H](CO)N1C[C@H](C)[C@H](CN(C)C(=O)c2ccncc2)OCc2ccccc2-c2c(n(C)c3ccccc23)C1=O | -5.78% | 
CC1(C)Cc2c(sc(NC(=O)C(=O)N3CCOCC3)c2C#N)CO1 |  | 9.47 µM (active)
Cc1noc(C)c1C(=O)N1CCC1(C)C(=O)NS(=O)(=O)c1ccc(C#N)cc1 (configuration not stated) | -3.77% | 
NC(Cc1ccccc1)c1csc(Nc2cc(Oc3ccccc3)ncn2)n1 (configuration not stated) | -8.4% | 
O=C(C1CC(=O)N(C2CCCCC2)C1)N1CCN(c2ccccc2)CC1 (configuration not stated) | -15.5% | 
Cc1nn2c(c1-c1ccccc1)N=C(c1ccco1)CC2c1ccccc1 (configuration not stated) | 2.38% | 42.3 µM (active)
CC(C)c1ccc(-c2nn[nH]n2)cc1 | -8.56% | 
CC(C)NC(=O)C1(C)CCCCCN1C(=O)c1ccc(-c2ccccc2)cc1 (configuration not stated) | -8.92% | 
Cc1cc(Br)ccc1SCC(=O)OCC(=O)NCc1ccc2c(c1)OCO2 |  | 29.9 µM (active)
CC1COc2ccccc2N1C(=O)c1ccc(F)cc1 (configuration not stated) | -6.97% | 
COc1ccc(-c2ccc(CN3C(C(C)C)C(=O)N(Cc4cn(CC5CCCCC5)nn4)CCS3(=O)=O)cc2)cn1 (configuration not stated) | -14.8% | 
O=C(Nc1ccccc1[N+](=O)[O-])C1C(c2ccccc2)=C1c1ccccc1 | 0.94% | 
